# Assay outcomes from PubChem BioAssay.
# VP16 counter: Gal4-VP16 reporter inhibition counter-screen; Drosophila S2 Gal4-VP16 UAS-luciferase, luminescence, 20 h; Potency, µM (highest dose often 53.6 µM), for inactives: top-dose activity, negative = inhibition, actives largely listed as inhibitors; 3.5% of 310,000 active;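 also: Gal4-VP16 expression switched on by copper sulfate through the metallothionein promoter; % is scaled to controls: 0 for no effect and ±100 for the full control effect; nearly all actives have a fitted effect of over 50% in size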
# Sfp PPTase inh: blocks B. subtilis Sfp PPTase activity; Q9F4F7; Biochemical Sfp PPTase activity, qHTS; 3.5% of 310,000 active; AID 1490; Potency, µM, without a hit: largest response in the series, negative = inhibition, usual class: inhibitors;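 also: the enzyme is Sfp with the accession as filed and its product quenches rhodamine fluorescence; 0% = enzyme reaction without inhibitor and -100% = no enzyme wells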
#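 Buffer: 50 mM Hepes-Na pH 7.6, 10 mM MgCl2, 0.01% Nonidet P-40, 0.01% BSA. Enzyme 15 nM, pre-exposed to compound 15 min; substrates then added and fluorescence change tracked over 30 min.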
# RORgamma inh: blocks mouse ROR gamma transcriptional activity | 5.4% of 310,000 active | Potency, µM (highest dose often 53.6 µM), for the others: top-dose activity change, negative = inhibition, usual class: inhibitors | AID 2551 | P51450 | Drosophila S2 Gal4-RORgamma UAS-luciferase reporter, 20 h; also: % is scaled to controls: 0 for no effect and ±100 for the full control effect; nearly all actives have a fitted effect of over 60% in size
# Target sequence (P51450 whole entry, looked up, the tested form may be a part): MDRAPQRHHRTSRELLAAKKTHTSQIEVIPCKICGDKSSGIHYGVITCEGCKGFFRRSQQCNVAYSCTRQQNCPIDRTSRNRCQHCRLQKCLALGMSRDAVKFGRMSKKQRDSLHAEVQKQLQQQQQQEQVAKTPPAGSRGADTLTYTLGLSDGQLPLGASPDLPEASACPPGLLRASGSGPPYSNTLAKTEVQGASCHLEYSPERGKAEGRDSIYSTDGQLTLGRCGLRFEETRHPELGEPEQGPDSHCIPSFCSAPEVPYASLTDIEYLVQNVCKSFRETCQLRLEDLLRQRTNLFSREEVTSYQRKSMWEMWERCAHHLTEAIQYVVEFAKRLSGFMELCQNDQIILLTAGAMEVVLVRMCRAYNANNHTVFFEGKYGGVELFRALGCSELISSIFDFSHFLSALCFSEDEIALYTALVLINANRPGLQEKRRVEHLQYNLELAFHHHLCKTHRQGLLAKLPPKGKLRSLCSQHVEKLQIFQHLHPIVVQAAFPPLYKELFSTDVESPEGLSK
#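 Read-out: Photinus luciferase luminescence; inhibitors lower reporter signal. Insect Schneider cells with Gal4-ROR gamma fusion under metallothionein promoter, UAS reporter; 700 uM final copper sulfate induction, 20 hr, ambient temperature.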
# ClpP mod: qHTS Assay for Activators of ClpP; ATP-dependent Clp protease proteolytic subunit (Bacillus subtilis (strain 168)), P80244; purified B. subtilis ClpP, FRET peptide cleavage, 20 min; Potency, µM (titrated, usually from 57.5 µM), for the others: at the highest dose activity change, negative = active; 1.9% of 340,000 active; AID 651965, 2013; active = well fitted falling curve with a large enough effect; inconclusive = small, poorly fitted or top-dose-only effect; inactive = no such curve, though single readings can be large or run the other way; also: the source files actives as falling curves though it sought activators and does not explain the sign; nearly all actives have a fitted effect of over 65% in size
# Target sequence (P80244 whole entry, looked up): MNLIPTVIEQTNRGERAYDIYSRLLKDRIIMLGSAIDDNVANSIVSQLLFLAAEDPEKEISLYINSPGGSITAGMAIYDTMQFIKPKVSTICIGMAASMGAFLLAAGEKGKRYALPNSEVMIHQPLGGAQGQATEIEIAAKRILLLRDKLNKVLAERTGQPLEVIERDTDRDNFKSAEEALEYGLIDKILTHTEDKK
#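 ClpP 10 microg/mL final, pH 8 Tris/KCl buffer with BSA, glycerol, Tween-20; compound pinned in; FRET-FV substrate; RT 20 min; Ex320/Em430; ΔFRET vs ADEP 5.8 microM, DMSO, no enzyme.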
# PINK1 expr mod: modulators of PINK1 expression; 0.2% of 410,000 active; Potency, µM (series often up to 76.6 µM), inactives show top-dose activation (PINK1 increase), actives largely listed as activators; AID 624263; PINK1 immunofluorescence, high-content cytometry, 24 h; active = well fitted activation curve with a large enough effect; inconclusive = small, poorly fitted or top-dose-only effect; cell line not stated here; also: % of control where 0% means no effect; nearly all actives have a fitted effect of over 65% in size
#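 Decision-based qHTS: stable cells, 24 h exposure to five compound concentrations, CCCP as control. Fixed cells stained for PINK1 plus nuclear, mitochondrial and cell markers, cytometer read.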
# Epigenetic reg: regulators of epigenetic silencing causing reporter derepression in mouse cells. murine LDR cells, GFP reporter derepression, 30 h. Potency, µM (doses to about 53.9 µM), for the others: at the top dose GFP activation, hits mostly activators. 0.2% of 280,000 active. AID 1865; also: % of control where 0% means no effect; nearly all actives have a fitted effect of over 60% in size
#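 GFP-positive cell count by laser-scanning cytometry (objects 20–120 um) after 30 h, 37 C compound exposure of murine LDR cells; reporter is CMV-GFP integrated at a silenced locus, inducible by HDAC or DNMT inhibitors.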
# An asterisk follows results filed as active; u = inconclusive; x = not tested or not shown; ! = not confirmed by another sample; [ ] = another dose, or the depositor's remark. Hits are enriched below; roughly 8.1% of the tested compounds scored in any of these assays. Unless noted, calls follow the shape of the dose curve; as a rule, active = well fitted curve in the direction sought with a large enough effect; inconclusive = small, poorly fitted or top-dose-only effect, or another doubt; inactive = no such curve, though single readings can be large; an effect the other way counts as inactive or inconclusive. Potency is read from the fitted curve at half-maximal effect.
SMILES,VP16 counter,Sfp PPTase inh,RORgamma inh,ClpP mod,PINK1 expr mod,Epigenetic reg
CCOc1cc(C(=O)OCc2cc(=O)n3nc(CC)sc3n2)cc(OCC)c1OCC,x,x,x,-3%,0%,0%
CCOC(=O)c1ccc(CC(=O)c2ccc(O)c(O)c2O)o1,-3%,6.3µM*,-29%,x,1%,1%
O=C(Cc1ccc(Cl)cc1)N/N=C/c1c(Cl)cccc1Cl,-10%,6%,-6%[10 µM],1%,7%,2%
c1ccc2sc(SN3CCOCC3)nc2c1,7.1µM*,-23%,10µM*,-4%,0%,5%
FC(F)(F)c1cccc(Sc2nc(-c3ccccc3)nnc2C(F)(F)F)c1,u,-5%,3.5µM*,-3%,0%,u
COc1ccc(S(=O)(=O)NCc2ccccn2)cc1Cl,-1%,-23%,-39%,1%,1%,0%
C/C=C(\C)C(=O)OC1c2c(ccc3ccc(=O)oc23)OC(C)(C)C1OC(C)=O (stereo not drawn),u,5%,-10%,32µM*,0%,-3%
CSc1nc(-c2ccccc2)nc(N2CCOCC2)c1C(C)=O,-3%,0%,-19%,-1%,0%,-2%
CN1CCN(CCCN2c3ccccc3Sc3ccc(C(F)(F)F)cc32)CC1,14µM*!,u,u,-12%,-2%,-2%
O=C(NCc1cccnc1)/C(=C\c1ccc(-c2cccc(Cl)c2)o1)S(=O)(=O)c1ccccc1,13µM*,-23%,u,-11%,-2%,0%
O=C(Nc1ccc2oc(=O)ccc2c1)c1ccc(-c2ccccc2[N+](=O)[O-])o1,u,-22%,-44%,x,5%,2%
Cc1cccc2c(N3CCCC3)nc(CNS(=O)(=O)c3ccc4ccccc4c3)nc12,x,x,x,x,-1%,x
CCOc1ccc(NC(=O)c2oc3ccccc3c2NC(=O)C(C)(C)C)cc1,x,x,x,-13%,0%,-1%
CCn1c2ccccc2c2cc(CN3CCN(Cc4ccccc4Cl)CC3)ccc21,x,x,x,u,0%,-2%
CC(C)=NOc1cc(NC(=O)CCl)cc([N+](=O)[O-])c1,7.1µM*,-21%,10µM*,0%,-2%,3%
COc1ccccc1CNC(=O)Cn1c(=O)nc(-c2ccccc2)c2ccccc21,x,x,x,0%,1%,-1%
S=c1[nH]c2ccc(Cc3ccc4[nH]c(=S)[nH]c4c3)cc2[nH]1,-11%,28µM*,2%,x,15%,x
O=C(O)CCCCCCCCCC(=O)c1cccs1,3.5µM*,u,10µM*,0%,-1%,2%
CCn1c(SCC(N)=O)nc2cc(S(=O)(=O)N3CCOCC3)ccc21,-15%,16%,1%,x,4%,2%
CC(C)c1ccc(S(=O)(=O)Nc2ccc3oc4c(c3c2)C(=O)CC(C)(C)C4)cc1,x,x,x,-3%,-1%,-2%
COc1cccc(Cn2c(SCC(=O)N(C)c3ccccc3)nc3ccccc32)c1,x,x,x,-5%,0%,-1%
CCOC(=O)c1cc(-c2ccccc2)sc1NC(=O)c1ccc(OC)c(OC)c1,-14%,32µM*,13%,-2%,7%,0%
COc1ccc(NC(=O)c2ccc3c(c2)c(C)c(C)n3Cc2ccc(F)cc2)c(OC)c1,x,x,x,22µM*,5%,0%
CCOC(=O)c1c(NC(=S)Nc2ccc(C)cc2)sc2c1CCC2,u,u,6.3µM*,3%,17%,3%
Cc1ccc(N2CC(c3nnc(Cc4ccc(Cl)cc4)o3)CC2=O)cc1 (stereo not drawn),x,x,x,-2%,-1%,12%
SMILES,VP16 counter,Sfp PPTase inh,RORgamma inh,ClpP mod,PINK1 expr mod,Epigenetic reg
COc1cc(OC)cc(-c2nnc(Nc3nc4c(F)cccc4s3)o2)c1,1.6µM*,5%,0.71µM*,u,-8%[38.3 µM],5%
Cc1cc(C)c(S(=O)(=O)c2ccccc2)c(Cl)n1,2%[0.365 µM],-1%,-16%,14µM*,-1%,-2%
Cc1ccc(-c2nn(-c3ccccc3)cc2C2CC(c3ccccc3)=NN2C(=O)CCC(=O)O)cc1 (stereo not drawn),-13%,-20%,11%,x,-2%,0%
Cc1ccc(S(=O)(=O)N2CCCCC2)cc1NC(=O)CNCc1ccco1,0%,6.3µM*,6%,0%,-1%,0%
CCCc1nn2c(=O)cc(COC(=O)CNC(=O)COc3ccc(C)cc3)nc2s1,x,x,x,1%,1%,0%
CCC/C(=N/NC(=O)c1csc(C)c1C)c1ccc(Cl)s1,u,8%,16µM*,-1%,0%,0%
COc1cc(=O)n2c(c1C(=O)N(C)Cc1nccs1)CCN(Cc1ccc(F)c(F)c1)CC2,x,x,x,x,-1%,x
CC1(C)CC(=O)C2=C(C1)N(c1ccc(F)cc1)C(=O)C2(NC(=O)c1ccccc1F)C(F)(F)F (stereo not drawn),2%,20%,-1%,1%,6%,-1%
Cc1cc(SCC(=O)c2ccccc2)n2nc(C)nc2n1,7.1µM*,-15%,14µM*,-3%,-4%,3%
Cc1noc(Cn2c(=O)c3ccccc3n(CC(=O)Nc3ccc(F)cc3F)c2=O)n1,x,x,x,-10%,2%,1%
CC(C)(C)C1(O)CC(C(F)(F)F)=NN1C(=O)Cc1ccc([N+](=O)[O-])cc1 (stereo not drawn),-8%,18%,u,x,7%,0%
CCC1CN(Cc2cccc3nccnc23)Cc2cc(OC)ccc2O1 (stereo not drawn),x,x,x,x,0%,x
O=S(=O)(c1ccc2nc(Nc3ccccc3)ccc2c1)N1CCCCC1,-4%,50µM*,29%,x,u,x
COCCCNC(=O)c1cc2c(-c3cccc(OC)c3)nn(C)c2s1,-14%,1%,13%,4%,6%,0%
Cc1cc(N2CCN(c3ccccc3Cl)CC2)n2cc(-c3ccccc3)nc2n1,u,u,-41%,14µM*,18%,1%
CC(C)CCn1c(/C=C/c2ccccc2)nc2ccccc21,x,x,x,4%,6%,1%
CC(=O)Nc1cccc(NC(=O)CSc2nc(=O)n(CCCN3CCOCC3)c3c2CCC3)c1,x,x,x,28µM*,-2%,x
CC(C)c1nc2ccc(C(=O)Nc3ccccc3F)cc2o1,x,x,x,0%,4%,1%
CN(C)c1nc(-c2cccs2)cc(C(F)(F)F)c1C#N,5%,11%,23%,x,3%,6%
CC(=O)Nc1sc(C)c(C)c1C(=O)OCC(=O)Nc1ccccc1,x,x,x,-6%,u,x
COCCn1c(-c2ccc(Cl)cc2)nc2c(c(=O)c3ccccc3n2C)c1=O,-1%,-6%,-9%,x,x,-1%
